Bioassay records deposited in PubChem BioAssay by The Scripps Research Institute Molecular Screening Center.
PRMT1 inh: inhibitors of human PRMT1; Q99873; recombinant PRMT1, activity-based probe fluorescence polarization; inhibition, % at 2.79 µM; 370,000 compounds, 1.3% hits;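 active = inhibition above about 21% made by adding two undisclosed values, limit read from the data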
ABHD5-PLIN5 inh: blocks binding of human ABHD5 to perilipin-5 | Q00G26+Q8WTS1 | Split G. princeps luciferase complementation, luminescence, 4 h | inhibition, % at 4 µM | AID 602281 | 360,000 compounds, 0.78% hits;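 active = inhibition above the mean inhibition across every tested compound plus 3 SD, cut at about 22% in these data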
Target sequence (Q00G26 whole entry, looked up): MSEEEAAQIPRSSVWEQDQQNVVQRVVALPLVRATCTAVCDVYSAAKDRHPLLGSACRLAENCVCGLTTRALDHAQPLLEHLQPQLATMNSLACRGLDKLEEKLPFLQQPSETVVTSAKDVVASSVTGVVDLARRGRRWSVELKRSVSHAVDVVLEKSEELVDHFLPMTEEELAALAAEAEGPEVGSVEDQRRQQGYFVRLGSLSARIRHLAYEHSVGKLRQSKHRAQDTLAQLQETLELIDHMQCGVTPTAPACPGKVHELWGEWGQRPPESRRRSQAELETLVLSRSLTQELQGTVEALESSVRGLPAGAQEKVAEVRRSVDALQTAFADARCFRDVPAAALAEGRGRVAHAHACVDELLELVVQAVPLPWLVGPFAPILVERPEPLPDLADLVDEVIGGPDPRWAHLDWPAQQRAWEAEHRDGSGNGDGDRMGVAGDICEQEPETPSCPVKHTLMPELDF
Target sequence (Q8WTS1 whole entry, looked up): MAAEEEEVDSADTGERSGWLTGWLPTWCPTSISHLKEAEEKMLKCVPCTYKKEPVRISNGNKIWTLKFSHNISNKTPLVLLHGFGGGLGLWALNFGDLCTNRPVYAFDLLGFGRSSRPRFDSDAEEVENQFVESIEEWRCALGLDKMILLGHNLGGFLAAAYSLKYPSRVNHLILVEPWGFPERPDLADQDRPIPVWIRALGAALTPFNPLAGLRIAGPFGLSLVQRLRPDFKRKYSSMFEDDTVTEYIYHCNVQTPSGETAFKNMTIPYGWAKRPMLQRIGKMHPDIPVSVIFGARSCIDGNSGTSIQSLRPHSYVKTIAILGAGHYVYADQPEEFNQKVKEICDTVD
UHRF1 binding: UHRF1 methyl-DNA binding inhibition | Q96T88 | UHRF1 binding to methylated oligo, TR-FRET | inhibition, % at 4.4 µM | 370,000 compounds, 0.75% hits | AID 687016;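 note: UHRF1 SRA domain binding a hemimethylated CpG hairpin DNA probe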
LEDGF integ inh: blocks HIV-1 LEDGF/p75-dependent DNA integration; TR-FRET IN-LEDGF/p75 DNA integration, Eu/Cy5; inhibition, % at 3.7 µM; 370,000 compounds, 0.64% hits; AID 743269;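 active = inhibition above the screen-wide mean plus 3 SD, cut at about 13% in these data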;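 note: signal is the Cy5 over europium emission ratio at 671 and 618 nm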
rCAG binder: binds r(CAG) RNA repeats. r(CAG) RNA repeat, TO-PRO-1 dye displacement fluorescence. inhibition, % at 3 µM. 370,000 compounds, 1.3% hits. AID 651821;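 active = inhibition above the plate cutoff, the mean of all test compounds on that plate plus 3 SD, cut at about 35% in these data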;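 note: higher means more dye released from RNA so lower well fluorescence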
MBD2 DNA inh: blocks human MBD2 binding to methylated DNA | Q9UBB5 | TR-FRET, MBD2 binding to methylated oligonucleotide | inhibition, % at 4.4 µM | 370,000 compounds, 0.31% hits | AID 686964; in the data active = inhibition above about 13%
UHRF1 DNA bind: inhibits human UHRF1 binding to methylated oligonucleotide, MBD2 counter-screen; inhibition, % at 4.4 µM; shares compounds with MBD2 DNA inh; AID 720530; TR-FRET; 1,000 compounds, 25% hits;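 note: UHRF1 SRA domain binding a labeled hemimethylated CpG hairpin DNA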
MBD2 confirm: confirmation of human MBD2-DBD methylated oligonucleotide binding inhibitors | shares compounds with MBD2 DNA inh | TR-FRET MBD2-DBD binding to methylated oligonucleotide | inhibition, % at 4.4 µM | 1,000 compounds, 26% hits | AID 720531; in the data active = inhibition above about 14%
Numbers stand for hits; 0 = inactive; - = not tested or not shown. In the library only some 4.1% were active in any assay of this set; here they are far more common. Cut-off read from the data, not from the text of the source, unless noted: active = inhibition above about 21%; inactive = the rest.

SMILES	PRMT1 inh	ABHD5-PLIN5 inh	UHRF1 binding	LEDGF integ inh	rCAG binder	MBD2 DNA inh	UHRF1 DNA bind	MBD2 confirm
Cc1onc(-c2ccc(Cl)cc2)c1-c1ccn(S(=O)(=O)c2ccccc2Cl)n1	0	-	0	0	0	0	-	-
Cn1c(-c2ccccc2)cc(=O)n1-c1ccccc1	0	0	0	0	0	62	0	0
N/C(Cc1nc2ccccc2s1)=N\O	0	0	0	0	0	0	-	-
CCOC(=O)C1CCN(C(=O)CSc2ccccc2)CC1	0	0	0	0	0	0	-	-
COc1cccc(-c2cc3nc(NCCCN(C)C)n(C)c(=O)c3s2)c1	0	0	0	0	0	0	-	-
CCN(CC)CCNC(=O)C1c2cc(OC)c(OC)cc2C(=O)N(C)C1c1cccs1 (centres undefined)	0	0	0	0	0	42	0	0
CC(C)Oc1ccc2nnnn2n1	0	0	21.7	0	0	14.4	0	0
CCOC(=O)c1sc(NC(=O)CSc2nnnn2-c2ccccc2)nc1C	0	0	0	0	0	0	-	-
O=C(NC1CCC1)c1ccc(C#Cc2cccc(F)c2)nc1	0	-	0	0	0	17	0	0
O=C(C1COc2ccccc2O1)N1CCOCC1 (centres undefined)	0	0	0	0	0	13.5	0	0
Cc1cccc(CSc2nc3c(c(=O)[nH]2)CCC3)c1	0	0	0	0	0	0	-	-
COCC(=O)N[C@H]1C[C@@H]2O[C@H](CO)CC[C@@H]2O[C@@H]1CCc1ccc(-c2ccccc2)cc1	0	-	0	0	0	0	-	-
CCCC1CCC2(CCCN2CCOC(=S)NCc2cccc(C)c2)CC1 (centres undefined)	0	-	0	0	-	0	-	-
COc1ccc(CNC(=O)c2ccc(-n3ccnc3)c3ccoc23)cc1OC	0	0	23.2	0	0	13.8	0	0
Cc1cc(NC(=O)CSCC(=O)OCC(=O)Nc2ccc(OC(F)F)cc2)no1	0	0	0	0	0	0	-	-
C/C(=C\C(=O)c1ccc(Cl)cc1)Nc1ccc(N2CCOCC2)cc1	0	0	0	0	0	0	-	-
COc1ccc(-c2[nH]c(-c3ccc(C(=O)O)cc3)nc2-c2ccccc2)cc1	0	0	0	0	0	0	-	-
Cc1ccc(NC(=O)CSc2nc3[nH]c(=O)cc(O)c3s2)c(Br)c1	0	0	0	0	0	64	0	0
COc1ccc(S(=O)(=O)N2CCN(C(=O)C3COc4ccccc4O3)CC2)cc1 (centres undefined)	0	0	29.3	0	0	25.7	74.7	70.2
COc1ncccc1-c1cc2nc(NCCCN(C)C)n(C)c(=O)c2s1	0	0	0	0	0	14	30	17
Cc1cc(NC(=NC2CC2)c2ccccc2F)n(-c2ccccc2)n1	0	0	21	0	0	15	0	0
NS(=O)(=O)c1ccc(NC(CNS(=O)(=O)c2ccccc2)c2ccccc2)cc1 (centres undefined)	0	0	0	0	0	14	0	0
CCc1ccc2[nH]c(=O)c(CN(Cc3ccccc3)Cc3nnnn3Cc3ccco3)cc2c1	0	0	0	0	0	0	-	-
O=S(=O)(CC1NCc2ccccc21)NCCc1ccccc1 (centres undefined)	0	-	0	0	0	0	-	-
Cc1nn(CCC(=O)NNC(=O)NCc2ccccc2)c(C)c1[N+](=O)[O-]	0	-	0	0	0	0	-	-
COC(=O)C1=C(C)N(Cc2ccccc2C(F)(F)F)C(=NCc2cccc(C(F)(F)F)c2)NC1c1ccc(F)cc1 (centres undefined)	0	-	0	0	0	0	-	-
CCOC(=O)[C@]12CCC=C1N(Cc1ccco1)C(=O)[C@H](CC(=O)N1CCC(c3ccccc3)CC1)C2	0	0	0	0	0	15.1	0	0
NCc1cc2c3c(c1)CCCN3CCC2	0	0	0	0	0	18.3	0	15.3
CC(C)(C)C(=O)OC12CCCN(C1)/C(=C/c1cccc(Cl)c1)C2 (centres undefined)	0	-	0	0	0	0	-	-
COc1ccc(CNC(=O)c2cccc3c2C(=O)N(CC2CCCO2)C3)cc1 (centres undefined)	0	0	0	0	0	32	0	0
